According to PubChem BioAssay AID1159580 (chemical genetic matrix, 2015):
The campaign covered roughly 5,500 compounds. About 2,000 (36%) were called active. Another 18% or so got no clear call; they are omitted. Cut-off read from the data, not from the text of the source: active = normalized growth mostly below about 0.91 (no sharp cut-off); inconclusive = no clear call, values can overlap the other calls; inactive = mostly above about 0.92. Some of the results follow.

Assay: chemical genetic growth profiling, strain panel (AID 1159580);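 note: tested at 20 µM; growth read once vehicle control cultures reached saturation at 30 °C; 1 = growth at the plate median or of vehicle wells; lower values mean less growth of the strain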
Details: S. cerevisiae deletion strains, growth OD
[1] = locus YHR030C, strain SLT2, stronger effect = lower value
[2] = locus YHR079C, strain IRE1, stronger effect = lower value
[3] = locus YJL095W, strain BCK1, stronger effect = lower value
[4] = locus YJR066W, strain TOR1, stronger effect = lower value
[5] = locus YLR113W, strain HOG1, stronger effect = lower value
[6] = locus YNL183C, strain NPR1, stronger effect = lower value
[7] = locus YOR231W, strain MKK1, stronger effect = lower value
[8] = locus YPL256C, strain CLN2, stronger effect = lower value

Measured: normalized growth

N#CSCC(=O)c1ccccc1
active: locus YAR019C, strain CDC15, stronger effect = lower value 0.0948 | locus YBL105C, strain PKC1, stronger effect = lower value 0.0869 | locus YBR135W, strain CKS1, stronger effect = lower value 0.0998 | locus YBR136W, strain MEC1, stronger effect = lower value 0.0968 | locus YBR160W, strain CDC28, stronger effect = lower value 0.101 | locus YDL017W, strain CDC7, stronger effect = lower value 0.092 | locus YDL028C, strain MPS1, stronger effect = lower value 0.108 | locus YDL101C, strain DUN1, stronger effect = lower value 0.159 | locus YDL108W, strain KIN28, stronger effect = lower value 0.107 | locus YDL214C, strain PRR2, stronger effect = lower value 0.125 | locus YDR052C, strain DBF4, stronger effect = lower value 0.273 | locus YDR477W, strain SNF1, stronger effect = lower value 0.107 | locus YER123W, strain YCK3, stronger effect = lower value 0.121 | locus YER133W, strain GLC7, stronger effect = lower value 0.12 | locus YFL009W, strain cdc4, stronger effect = lower value 0.104 | locus YFL029C, strain CAK1, stronger effect = lower value 0.0973 | locus YFR003C, strain YPI1, stronger effect = lower value 0.0991 | locus YFR019W, strain FAB1, stronger effect = lower value 0.0919 | locus YGR040W, strain KSS1, stronger effect = lower value 0.119 | locus YGR052W, strain FMP48, stronger effect = lower value 0.127 | locus YGR092W, strain DBF2, stronger effect = lower value 0.0982 | [1] 0.111 | [2] 0.107 | locus YHR082C, strain KSP1, stronger effect = lower value 0.145 | locus YHR205W, strain SCH9, stronger effect = lower value 0.00392 | locus YIL147C, strain SLN1, stronger effect = lower value 0.0993 | [3] 0.101 | locus YJL128C, strain PBS2, stronger effect = lower value 0.499 | locus YJL157C, strain FAR1, stronger effect = lower value 0.0986 | locus YJR016C, strain ILV3, stronger effect = lower value 0.0975 | locus YJR066W, strain TOR1 (second series), stronger effect = lower value 0.101 | [4] 0.122 | locus YKL048C, strain ELM1, stronger effect = lower value 0.154 | locus YKL067W, strain YNK1, stronger effect = lower value 0.119 | locus YKL101W, strain HSL1, stronger effect = lower value 0.115 | locus YKL193C, strain SDS22, stronger effect = lower value 0.105 | locus YKL203C, strain TOR2, stronger effect = lower value 0.112 | [5] 0.147 | locus YLR133W, strain CKI1, stronger effect = lower value 0.0895 | locus YLR403W, strain SFP1, stronger effect = lower value 0.0174 | locus YML070W, strain DAK1, stronger effect = lower value 0.126 | locus YMR001C, strain CDC5, stronger effect = lower value 0.0981 | locus YMR205C, strain PFK2 (second series), stronger effect = lower value 0.095 | locus YMR277W, strain FCP1, stronger effect = lower value 0.0965 | locus YNL006W, strain LST8, stronger effect = lower value 0.0939 | locus YNL020C, strain ARK1, stronger effect = lower value 0.0915 | locus YNL161W, strain CBK1, stronger effect = lower value 0.0943 | [6] 0.13 | locus YNL207W, strain RIO2, stronger effect = lower value 0.121 | locus YNL222W, strain SSU72, stronger effect = lower value 0.0984 | locus YNL307C, strain MCK1 (second series), stronger effect = lower value 0.0995 | locus YOL078W, strain AVO1, stronger effect = lower value 0.107 | locus YOL136C, strain PFK27, stronger effect = lower value 0.14 | locus YOR061W, strain CKA2, stronger effect = lower value 0.158 | locus YOR119C, strain RIO1, stronger effect = lower value 0.132 | [7] 0.118 | locus YOR329C, strain SCD5, stronger effect = lower value 0.0919 | locus YPL031C, strain PHO85, stronger effect = lower value 0.107 | locus YPL153C, strain RAD53, stronger effect = lower value 0.117 | locus YPL204W, strain HRR25, stronger effect = lower value 0.109 | locus YPL209C, strain IPL1, stronger effect = lower value 0.0967 | [8] 0.135 | locus YPR025C, strain CCL1, stronger effect = lower value 0.0952 | locus YPR106W, strain ISR1, stronger effect = lower value 0.469 | locus YPR111W, strain DBF20, stronger effect = lower value 0.505 | strain NNK1, stronger effect = lower value 0.0857 | strain TSCII, stronger effect = lower value 0.0982

O=C(OOC(=O)c1ccccc1)c1ccccc1
inactive: locus YAL021C, strain ccr4, stronger effect = lower value 0.969 | locus YAL026C, strain drs2, stronger effect = lower value 0.952 | locus YAL030W, strain snc1, stronger effect = lower value 0.976 | locus YBL061C, strain skt5, stronger effect = lower value 0.962 | locus YBR009C, strain hhf1, stronger effect = lower value 0.96 | locus YBR023C, strain chs3, stronger effect = lower value 0.977 | locus YBR171W, strain sec66, stronger effect = lower value 0.948 | locus YBR231C, strain swc5, stronger effect = lower value 0.978 | locus YBR279W, strain paf1, stronger effect = lower value 0.991 | locus YCL011C, strain gbp2, stronger effect = lower value 0.962 | locus YCL016C, strain dcc1, stronger effect = lower value 0.956 | locus YCL061C, strain MRC1, stronger effect = lower value 0.96 | locus YCL069W, strain vba3, stronger effect = lower value 0.993 | locus YCR088W, strain abp1, stronger effect = lower value 0.998 | locus YDL005C, strain med2, stronger effect = lower value 0.977 | locus YDL040C, strain nat1, stronger effect = lower value 0.992 | locus YDR001C, strain nth1, stronger effect = lower value 0.976 | locus YDR069C, strain doa4, stronger effect = lower value 0.965 | locus YDR137W, strain rgp1, stronger effect = lower value 0.959 | locus YDR159W, strain sac3, stronger effect = lower value 0.94 | locus YDR195W, strain ref2 1.01 | locus YDR297W, strain sur2, stronger effect = lower value 0.982 | locus YDR334W, strain swr1, stronger effect = lower value 0.92 | locus YDR335W, strain msn5, stronger effect = lower value 0.986 | locus YDR392W, strain spt3, stronger effect = lower value 0.933 | locus YEL003W, strain gim4, stronger effect = lower value 0.989 | locus YEL037C, strain rad23, stronger effect = lower value 0.977 | locus YEL061C, strain CIN8 (second series), stronger effect = lower value 0.985 | locus YER015W, strain faa2, stronger effect = lower value 0.959 | locus YER016W, strain bim1, stronger effect = lower value 0.993 | locus YER111C, strain swi4, stronger effect = lower value 0.972 | locus YER155C, strain BEM2 (second series), stronger effect = lower value 0.971 | locus YFR010W, strain ubp6, stronger effect = lower value 0.948 | locus YGL167C, strain pmr1, stronger effect = lower value 0.965 | locus YGL173C, strain kem1, stronger effect = lower value 0.956 | locus YGL227W, strain vid30, stronger effect = lower value 0.981 | locus YGL240W, strain doc1, stronger effect = lower value 0.989 | locus YGL253W, strain hxk2, stronger effect = lower value 0.96 | locus YHR013C, strain ard1, stronger effect = lower value 0.959 | locus YHR027C, strain rpn1, stronger effect = lower value 0.95 | locus YHR142W, strain chs7, stronger effect = lower value 0.95 | locus YJL092W, strain hpr5, stronger effect = lower value 0.97 | locus YJL095W, strain BCK1 (second series), stronger effect = lower value 0.993 | locus YJL115W, strain asf1, stronger effect = lower value 0.95 | locus YJL129C, strain trk1, stronger effect = lower value 0.991 | locus YJL154C, strain vps35, stronger effect = lower value 0.984 | locus YJL164C, strain tpk1, stronger effect = lower value 0.983 | locus YJL166W, strain qcr8, stronger effect = lower value 0.964 | locus YJL187C, strain SWE1, stronger effect = lower value 0.981 | locus YKL160W, strain elf1, stronger effect = lower value 0.969 | locus YKR026C, strain gcn3, stronger effect = lower value 0.979 | locus YKR091W, strain srl3, stronger effect = lower value 0.976 | locus YLL001W, strain dnm1, stronger effect = lower value 0.941 | locus YLL026W, stronger effect = lower value 0.974 | locus YLL041C, strain sdh2, stronger effect = lower value 0.968 | locus YLR027C, strain aat2, stronger effect = lower value 0.961 | locus YLR221C, strain rsa3, stronger effect = lower value 0.93 | locus YLR258W, strain gsy2, stronger effect = lower value 0.991 | locus YLR262C, strain YPT6 (second series), stronger effect = lower value 0.976 | locus YLR320W, strain mms22, stronger effect = lower value 0.95 | locus YLR342W, strain FKS1, stronger effect = lower value 0.971 | locus YLR357W, strain rsc2, stronger effect = lower value 0.975 | locus YLR370C, strain arc18, stronger effect = lower value 0.954 | locus YLR384C, strain iki3, stronger effect = lower value 0.954 | locus YML120C, strain ndi1, stronger effect = lower value 0.944 | locus YMR058W, strain fet3, stronger effect = lower value 0.953 | locus YMR125W, strain sto1, stronger effect = lower value 0.979 | locus YMR129W, stronger effect = lower value 0.998 | locus YMR205C, strain PFK2, stronger effect = lower value 0.949 | locus YMR231W, strain pep5, stronger effect = lower value 0.984 | locus YNL071W, strain lat1, stronger effect = lower value 0.981 | locus YNL209W, strain ssb2, stronger effect = lower value 0.981 | locus YNL248C, strain rpa49, stronger effect = lower value 0.957 | locus YNL322C, strain KRE1 (second series), stronger effect = lower value 0.941 | locus YNR049C, strain mso1, stronger effect = lower value 0.959 | locus YOR001W, strain rrp6, stronger effect = lower value 0.982 | locus YOR070C, strain gyp1, stronger effect = lower value 0.981 | locus YOR080W, strain dia2, stronger effect = lower value 0.961 | locus YOR083W, strain WHI5, stronger effect = lower value 0.965 | locus YOR106W, strain vam3, stronger effect = lower value 0.926 | locus YOR265W, strain rbl2, stronger effect = lower value 0.98 | locus YOR270C, strain vph1, stronger effect = lower value 0.973 | locus YOR290C, strain snf2, stronger effect = lower value 0.917 | locus YPL051W, strain arl3, stronger effect = lower value 0.97 | locus YPL078C, strain atp4, stronger effect = lower value 0.966 | locus YPL106C, strain sse1, stronger effect = lower value 0.977 | locus YPL240C, strain hsp82, stronger effect = lower value 0.982
active: [1] 0.842 | [2] 0.799 | [3] 0.812 | [4] 0.82 | [5] 0.642 | [6] 0.773 | [7] 0.792 | [8] 0.773
